# Data: PubChem BioAssay
# Several values for one entry are separate records, joined by “and”; a condition that tells them apart may be missing. Equal entries are not always repeated. For part of these data: Potency and affinity values are given separately. Where a structure was tested more than once in an assay, its records may differ in their call. Activity calls are given as the source filed them. Unless noted, how the calls were made is not given here.
# Legend:
# [1] = kinase inhibitors against Plasmodium liver-stage infection, cell-based, known kinase inhibitor set, luminescence, hepatoma host viability (AID 624392); conditions: Plasmodium liver stage in hepatoma cells, luciferase luminescence, concentration not given here; liver cell % of control: measured here: host liver cell viability; parasite % of control: stronger effect = lower value;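 further: infected cells incubated roughly two days before readout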
# [2] = modulators of glucocorticoid suppression of NF-kB, cell-based, luciferase, IL-1B stimulus, dexamethasone (AID 624486); conditions: NF-kB luciferase reporter, IL-1B + dexamethasone, luminescence; percent of negative control (+Dex): actives lie on both sides, concentration not given here; z-score: measured here: IL-1B alone, no Dex;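 on percent of negative control (+Dex): 100% = mean signal of vehicle control wells on the plate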
# [3] = molecular target: Cellular tumor antigen p53 (Homo sapiens) (UniProt P04637); assay: kinase inhibitors altering GFP-p53 stability in HPV16-positive cells, imaging, known kinase inhibitor set, EGFP/DsRed ratio (AID 1053116); conditions: stronger effect = higher value; EGFP object count: measured here: GFP-p53 positive objects count;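 further: cells exposed to compounds for 24 h at 37 °C before reading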
# [4] = IRF3 reporter activation in THP-1 macrophages, cell-based, PMA-stimulated THP-1, luminescence (AID 1053176); conditions: PMA-differentiated THP-1, IRF3 reporter luminescence; stronger effect = higher value
# [5] = kinase inhibitors altering Pseudomonas killing of worms, whole organism (AID 651566);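 further: tested at 14 µM; sign flipped so higher z means a lower ratio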; conditions: C. elegans killed by P. aeruginosa, survival ratio
# [6] = activators of macrophage pro-inflammatory response, cell-based, murine, luminescence (AID 652131); conditions: murine macrophage pro-inflammatory reporter, stronger effect = higher value
# [7] = survival rescue of mitochondrial mutant cells in low glucose, primary screen, MELAS cybrids, Rieske KO mouse fibroblasts, CellTiter-Glo (AID 1508586;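 active means mean z-score across replicates of 1.96 or higher in either the MELAS or the Rieske mutant cell line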;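 further: z relative to plate mean and SD of compound and empty wells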)
# [8] = antimalarial activity against Dd2 strain (AID 2302;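 active means growth inhibition above 50% at the single 2 µM test dose, taken to imply half-maximal potency below 2 µM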;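 further: 0% = DMSO untreated growth and 100% = chloroquine plus artemisinin killed control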); conditions: P. falciparum Dd2 in RBCs, LDH growth readout, 72 h; at 2 µM; stronger effect = higher value
# [9] = HepG2 cytotoxicity, primary screen, cytotoxicity control for P. falciparum antimalarial project, cell-based, ATP luminescence (AID 2303;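 active means inhibition above 50%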;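 further: 0% = DMSO wells and 100% = digitonin-killed cells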); conditions: HepG2 viability, 24-48 h, at 10 µM, stronger effect = higher value
# [10] = molecular target: L-lactate dehydrogenase (Plasmodium falciparum (isolate CDC / Honduras)) (UniProt Q27743); assay: PfLDH activity inhibition – cell lysate, 3D7 strain, counter-screen for P. falciparum growth inhibition project (AID 2304);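 further: 0% = vehicle and 100% = reference inhibitor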; conditions: P. falciparum 3D7 crude extract, LDH APAD/NBT absorbance; at 2 µM; stronger effect = higher value
# [11] = inhibition of 3D7 malaria parasite growth – strain 3D7 (AID 2306);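 further: 0% = DMSO wells and 100% = chloroquine plus artemisinin control wells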; conditions: P. falciparum 3D7 erythrocytic growth, LDH absorbance, 72 h; at 2 µM; stronger effect = higher value
# [12] = molecular target: Calcium-dependent protein kinase 1 (Plasmodium falciparum (isolate 3D7)) (UniProt P62344); assay: PfCDPK1 kinase inhibitors, biochemical, TCAMS library (AID 1159585; cut-off not given, nearly all actives have IC50 up to about 0.98 µM;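 further: inhibitors leave more ATP so luminescence rises with inhibition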); conditions: recombinant PfCDPK1, Kinase-Glo ATP depletion luminescence
# [13] = molecular target: Plasmodium falciparum protein kinase 6 (PK6, PF3D7_1337100) (UniProt Q8IDW1); assay: PfPK6 kinase inhibitors, biochemical, TCAMS library (AID 1159586); conditions: recombinant PfPK6, Kinase-Glo ATP depletion luminescence
# [14] = molecular target: Protein kinase 7 (PK7), Plasmodium falciparum 3D7 (PF3D7_0213400) (UniProt Q7YTF7); assay: inhibition of Plasmodium PK7 catalytic activity – biochemical, TCAMS antimalarial set, Kinase-Glo luminescence (AID 1159587); conditions: recombinant PfPK7, Kinase-Glo ATP depletion luminescence
# [15] = molecular target: Calcium-dependent protein kinase 4 (Plasmodium falciparum (isolate 3D7)) (UniProt Q8IBS5); assay: PfCDPK4 kinase inhibitors, biochemical, TCAMS library (AID 1159588; cut-off not given, nearly all actives have IC50 up to about 0.91 µM); conditions: recombinant PfCDPK4, Kinase-Glo ATP depletion luminescence
# [16] = MELAS cybrid survival, CellTiter-Glo 48 h, stronger effect = higher value
# [17] = Rieske KO mouse fibroblast survival, CellTiter-Glo 72 h
# Sequence of Cellular tumor antigen p53 (Homo sapiens) (P04637 whole entry, looked up): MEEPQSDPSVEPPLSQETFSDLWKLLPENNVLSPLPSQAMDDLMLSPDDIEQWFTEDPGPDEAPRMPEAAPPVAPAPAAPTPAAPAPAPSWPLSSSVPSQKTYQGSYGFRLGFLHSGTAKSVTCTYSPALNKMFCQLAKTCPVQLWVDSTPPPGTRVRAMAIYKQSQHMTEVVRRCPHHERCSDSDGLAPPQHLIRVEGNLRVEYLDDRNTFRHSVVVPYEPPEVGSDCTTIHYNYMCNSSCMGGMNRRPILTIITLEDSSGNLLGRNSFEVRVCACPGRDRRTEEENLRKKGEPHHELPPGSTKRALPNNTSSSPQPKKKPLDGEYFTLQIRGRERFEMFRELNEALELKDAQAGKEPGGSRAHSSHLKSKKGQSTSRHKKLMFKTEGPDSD
# Sequence of Calcium-dependent protein kinase 4 (Plasmodium falciparum (isolate 3D7)) (Q8IBS5 whole entry, looked up): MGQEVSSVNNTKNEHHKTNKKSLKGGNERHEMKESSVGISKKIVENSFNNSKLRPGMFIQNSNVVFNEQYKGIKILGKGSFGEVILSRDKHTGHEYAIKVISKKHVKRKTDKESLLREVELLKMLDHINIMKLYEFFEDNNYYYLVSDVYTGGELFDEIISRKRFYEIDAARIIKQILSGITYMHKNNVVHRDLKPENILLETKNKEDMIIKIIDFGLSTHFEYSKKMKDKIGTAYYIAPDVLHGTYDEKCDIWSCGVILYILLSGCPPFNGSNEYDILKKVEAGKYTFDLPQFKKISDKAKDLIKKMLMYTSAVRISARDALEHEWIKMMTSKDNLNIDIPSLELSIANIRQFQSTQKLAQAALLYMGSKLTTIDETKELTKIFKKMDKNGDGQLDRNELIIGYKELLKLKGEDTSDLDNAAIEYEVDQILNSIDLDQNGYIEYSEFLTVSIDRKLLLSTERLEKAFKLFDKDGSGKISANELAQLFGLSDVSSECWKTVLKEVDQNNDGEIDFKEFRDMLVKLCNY
# Sequence of Calcium-dependent protein kinase 1 (Plasmodium falciparum (isolate 3D7)) (P62344 whole entry, looked up): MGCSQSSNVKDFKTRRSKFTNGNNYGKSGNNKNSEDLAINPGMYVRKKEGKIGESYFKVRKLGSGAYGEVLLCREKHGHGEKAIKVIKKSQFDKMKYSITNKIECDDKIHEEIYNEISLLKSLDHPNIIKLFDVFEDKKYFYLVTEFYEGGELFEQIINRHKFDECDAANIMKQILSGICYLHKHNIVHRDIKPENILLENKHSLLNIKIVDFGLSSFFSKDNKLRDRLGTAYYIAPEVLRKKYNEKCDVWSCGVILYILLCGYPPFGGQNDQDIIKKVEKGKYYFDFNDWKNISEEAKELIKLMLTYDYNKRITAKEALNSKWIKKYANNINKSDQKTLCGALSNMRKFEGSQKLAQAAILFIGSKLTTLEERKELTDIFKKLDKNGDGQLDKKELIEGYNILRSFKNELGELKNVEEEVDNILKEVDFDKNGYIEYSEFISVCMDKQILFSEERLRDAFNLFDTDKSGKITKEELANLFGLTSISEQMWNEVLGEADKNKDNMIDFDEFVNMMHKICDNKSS
# Sequence of Plasmodium falciparum protein kinase 6 (PK6, PF3D7_1337100) (Q8IDW1 1-305): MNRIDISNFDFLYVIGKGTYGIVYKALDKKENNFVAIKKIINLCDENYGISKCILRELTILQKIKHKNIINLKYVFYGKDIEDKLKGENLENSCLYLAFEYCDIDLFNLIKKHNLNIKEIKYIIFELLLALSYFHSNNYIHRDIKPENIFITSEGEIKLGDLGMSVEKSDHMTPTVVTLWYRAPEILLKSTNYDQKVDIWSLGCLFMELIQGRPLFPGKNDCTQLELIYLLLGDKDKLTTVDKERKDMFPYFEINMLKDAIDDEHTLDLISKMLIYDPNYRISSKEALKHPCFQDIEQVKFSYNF
# Sequence of L-lactate dehydrogenase (Plasmodium falciparum (isolate CDC / Honduras)) (Q27743 whole entry, looked up): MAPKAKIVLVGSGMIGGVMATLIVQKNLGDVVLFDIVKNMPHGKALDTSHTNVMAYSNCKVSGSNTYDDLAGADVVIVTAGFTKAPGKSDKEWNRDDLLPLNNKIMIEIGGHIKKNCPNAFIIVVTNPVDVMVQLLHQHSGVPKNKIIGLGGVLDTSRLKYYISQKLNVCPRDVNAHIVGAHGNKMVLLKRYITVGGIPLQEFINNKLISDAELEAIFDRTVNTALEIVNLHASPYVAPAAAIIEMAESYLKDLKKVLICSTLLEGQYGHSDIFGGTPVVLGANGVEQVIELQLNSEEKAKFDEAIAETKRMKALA
# Sequence of Protein kinase 7 (PK7), Plasmodium falciparum 3D7 (PF3D7_0213400) (Q7YTF7 1-343): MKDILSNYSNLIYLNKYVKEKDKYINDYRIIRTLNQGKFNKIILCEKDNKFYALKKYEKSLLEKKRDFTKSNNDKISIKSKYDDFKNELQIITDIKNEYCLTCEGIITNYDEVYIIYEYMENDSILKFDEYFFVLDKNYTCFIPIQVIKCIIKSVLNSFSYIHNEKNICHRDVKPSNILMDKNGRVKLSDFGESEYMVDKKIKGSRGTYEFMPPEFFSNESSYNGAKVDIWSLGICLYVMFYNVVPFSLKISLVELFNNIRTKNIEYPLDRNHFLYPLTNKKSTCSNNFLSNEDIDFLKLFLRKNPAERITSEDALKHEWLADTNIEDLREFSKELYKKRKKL
smiles,measurement,setting,value
Cn1c(=O)c(Oc2ccc(F)cc2F)cc2cnc(NC(C)(C)CO)nc21,liver cell % of control,[1],114%
same,parasite % of control,[1],73.2% (inactive)
same,percent of negative control (+Dex),[2],106% (inactive)
same,z-score,[2],1.07
same,EGFP object count,[3],3
same,EGFP/DsRed ratio,[3],0.148 (inactive)
same,fraction signal,[4],0.023 (inactive)
Cc1[nH]n(-c2ccccc2)c(=O)c1C(=O)c1ccccc1,liver cell % of control,[1],103%
same,parasite % of control,[1],53.4% (inactive)
same,percent of negative control (+Dex),[2],97% (inactive)
same,z-score,[2],0.12
same,EGFP object count,[3],5
same,EGFP/DsRed ratio,[3],0.115 (inactive)
same,fraction signal,[4],-0.0005 (inactive)
O=C1NC(=O)C(c2cccc([N+](=O)[O-])c2)=C1Nc1cc(Cl)c(O)c(Cl)c1,liver cell % of control,[1],108%
same,parasite % of control,[1],92.3% (inactive)
same,percent of negative control (+Dex),[2],80.5% (inactive)
same,z-score,[2],-0.485
same,z-score,[5],0.045 (inactive)
same,z-score,[6],0.634 (inactive)
same,fraction signal,[4],-0.003 (inactive)
same,z-score,[7]; [16],-0.803 (inactive)
same,z-score,[7]; [17],-0.48
O=C1NC(=NCCc2ccccn2)SC1=Cc1ccc2ncccc2c1,liver cell % of control,[1],170%
same,parasite % of control,[1],32.1% (inactive)
same,percent of negative control (+Dex),[2],92.5% (inactive)
same,z-score,[2],0.025
same,EGFP object count,[3],5.5
same,EGFP/DsRed ratio,[3],0.134 (inactive)
same,fraction signal,[4],0.0055 (inactive)
CC(=O)Nc1ccc2c(C3=C(c4cn(C)c5ccccc45)C(=O)NC3=O)cn(C)c2c1,liver cell % of control,[1],83.1%
same,parasite % of control,[1],16.4% (inactive)
same,percent of negative control (+Dex),[2],114% (inactive)
same,z-score,[2],-1.25
same,EGFP object count,[3],61.5
same,EGFP/DsRed ratio,[3],0.596 (active)
same,fraction signal,[4],-0.009 (inactive)
O=C1NC(=Nc2ccccc2)SC1=Cc1ccc2ncccc2c1,liver cell % of control,[1],124%
same,parasite % of control,[1],68.1% (inactive)
same,percent of negative control (+Dex),[2],98% (inactive)
same,z-score,[2],0.04
same,EGFP object count,[3],3
same,EGFP/DsRed ratio,[3],0.0469 (inactive)
same,fraction signal,[4],-0.003 (inactive)
COc1cc[nH]c1C=C1C(=O)Nc2ccc(F)c(I)c21,liver cell % of control,[1],98.3%
same,parasite % of control,[1],40.2% (inactive)
same,percent of negative control (+Dex),[2],98% (inactive)
same,z-score,[2],0.98
same,EGFP object count,[3],46
same,EGFP/DsRed ratio,[3],0.596 (inactive)
same,fraction signal,[4],0.0015 (inactive)
O=C1NC(=NCc2c(Cl)cccc2Cl)SC1=Cc1ccc2ncccc2c1,liver cell % of control,[1],106%
same,parasite % of control,[1],51.5% (inactive)
same,percent of negative control (+Dex),[2],101% (inactive)
same,z-score,[2],0.16
same,EGFP object count,[3],2.5
same,EGFP/DsRed ratio,[3],0.0754 (inactive)
same,fraction signal,[4],-0.009 (inactive)
Cn1cc(C2=C(c3cccc(OCC(O)CO)c3)C(=O)NC2=O)c2ccccc21 (centres undefined),liver cell % of control,[1],160% and 129%
same,parasite % of control,[1],22.3% (inactive) and 22.7% (inactive)
same,percent of negative control (+Dex),[2],136% (active) and 100% (inactive)
same,z-score,[2],-1.71 and 0.045
same,EGFP object count,[3],7 and 9.5
same,EGFP/DsRed ratio,[3],0.14 (inactive) and 0.372 (inactive)
same,fraction signal,[4],0.0035 (inactive) and -0.0025 (inactive)
COc1ccc(CCN=C2NC(=O)C(=Cc3ccc4ncccc4c3)S2)cc1,liver cell % of control,[1],99.3%
same,parasite % of control,[1],48.7% (inactive)
same,percent of negative control (+Dex),[2],100% (inactive)
same,z-score,[2],0.55
same,EGFP object count,[3],3
same,EGFP/DsRed ratio,[3],0.381 (inactive)
same,fraction signal,[4],0.001 (inactive)
Cc1ccc(NC(=O)c2ccnc(N3CCOCC3)c2)cc1-c1ccc(C(=O)NCC2CC2)cc1,liver cell % of control,[1],100%
same,parasite % of control,[1],95.1% (inactive)
same,percent of negative control (+Dex),[2],102% (inactive)
same,z-score,[2],1.12
same,z-score,[5],0.01 (inactive)
same,z-score,[6],-0.216 (inactive)
same,fraction signal,[4],-0.0075 (inactive)
same,z-score,[7]; [16],-0.365 (inactive)
same,z-score,[7]; [17],-0.395
O=C1NC(=NCc2cccs2)OC1=Cc1ccc2ncccc2c1,liver cell % of control,[1],113%
same,parasite % of control,[1],64.9% (inactive)
same,percent of negative control (+Dex),[2],55% (active)
same,z-score,[2],-4.77
same,EGFP object count,[3],3.5
same,EGFP/DsRed ratio,[3],0.0818 (inactive)
same,fraction signal,[4],-0.0135 (inactive)
OCCn1c(-c2ccncc2)c(-c2ccc(F)cc2)c2ncccc21,liver cell % of control,[1],114%
same,parasite % of control,[1],46% (inactive)
same,percent of negative control (+Dex),[2],99.5% (inactive)
same,z-score,[2],0.305
same,EGFP object count,[3],5.5
same,EGFP/DsRed ratio,[3],0.119 (inactive)
same,fraction signal,[4],-0.0135 (inactive)
CS(=O)(=O)CCNCc1ccc(-c2ccc3ncnc(Nc4ccc(OCc5ccccc5)c(Cl)c4)c3c2)o1,growth inhibition,[8],76% (active)
same,inhibition,[9],4% (inactive)
same,inhibition,[10],-7% (inactive)
same,growth inhibition,[11],101% (active)
same,liver cell % of control,[1],113%
same,parasite % of control,[1],73.2% (inactive)
same,percent of negative control (+Dex),[2],73.5% (inactive)
same,z-score,[2],-1.31
same,z-score,[5],-0.785 (inactive)
same,z-score,[6],2.12 (inactive)
same,fraction signal,[4],-0.0085 (inactive)
same,outcome,[12],inactive
same,outcome,[13],inactive
same,outcome,[14],inactive
same,outcome,[15],inactive
same,z-score,[7]; [16],-0.588 (inactive)
same,z-score,[7]; [17],-0.304
Fc1ccc(-c2ncn(C3CCNCC3)c2-c2ccnc(Oc3ccc(Cl)cc3)n2)cc1,liver cell % of control,[1],79.3%
same,parasite % of control,[1],63.5% (inactive)
same,percent of negative control (+Dex),[2],103% (inactive)
same,z-score,[2],0.58
same,z-score,[5],0.16 (inactive)
same,z-score,[6],-0.186 (inactive)
same,fraction signal,[4],-0.006 (inactive)
same,z-score,[7]; [16],0.00888 (inactive)
same,z-score,[7]; [17],-0.374
COc1ccccc1C1=C(Nc2ccccc2)C(=O)NC1=O,liver cell % of control,[1],112%
same,parasite % of control,[1],110% (inactive)
same,percent of negative control (+Dex),[2],102% (inactive)
same,z-score,[2],0.775
same,z-score,[5],-0.36 (inactive)
same,z-score,[6],-0.103 (inactive)
same,fraction signal,[4],-0.012 (inactive)
same,z-score,[7]; [16],-1.08 (inactive)
same,z-score,[7]; [17],-0.271
Nc1c(C(=O)c2cccc(CCS(N)(=O)=O)c2)cnn1-c1ccc(F)cc1,liver cell % of control,[1],92.4%
same,parasite % of control,[1],53.8% (inactive)
same,percent of negative control (+Dex),[2],105% (inactive)
same,z-score,[2],0.275
same,EGFP object count,[3],2
same,EGFP/DsRed ratio,[3],0.0563 (inactive)
same,fraction signal,[4],0.0055 (inactive)
Nc1c(C(=O)c2cccc(C(O)CO)c2)cnn1-c1ccc(F)cc1 (centres undefined),liver cell % of control,[1],101%
same,parasite % of control,[1],60.5% (inactive)
same,percent of negative control (+Dex),[2],110% (inactive)
same,z-score,[2],1.48
same,EGFP object count,[3],4.5
same,EGFP/DsRed ratio,[3],0.197 (inactive)
same,fraction signal,[4],0.0035 (inactive)
